Assay outcomes (PubChem BioAssay)
Hits are enriched below; roughly 4.2% of the tested compounds scored in any of these assays.
D1 ag: agonists of human D1 dopamine receptor. HEK293 T-REx D1 cells, calcium flux, agonist mode. hit rate 1% among 360,000. AID 504660. activation, % at 2 µM; in the data active means activation above about 30%; further: 0% is about no effect
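Inducible HEK293 T-REx D1 cells, force-coupled to calcium signalling, were plated at 4000 cells/well with tetracycline and held overnight at 30 C. After no-wash calcium dye loading, compound-evoked calcium rise over 180 s flagged agonists.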
TRPV1 PAM: enhances activation of the human vanilloid receptor TRPV1; Q8NER1; TRPV1-expressing cells, Fluo-8 calcium influx, capsaicin EC20 potentiation; potentiation, % at 8.33 µM; hit rate 0.02% among 320,000; in the data active means potentiation above about 80%; inconclusive means between about 30% and that limit; further: 0% is about no effect
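TRPV1-expressing cells were cultured overnight at 35.5C and loaded with Fluo-8 calcium dye for 40 to 90 min at room temperature. After a 10 s baseline, compound was added and calcium influx was read kinetically for 3 min (ex 480/em 520 nm).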
D1 PAM: human D1 dopamine receptor positive modulation; HEK293 TREx D1 cells, calcium flux, dopamine EC20 potentiation; potentiation, % at 10 µM; hit rate 0.036% among 360,000; P21728; in the data active means potentiation above about 30%; further: 0% is about no effect
D1 antag: human D1 dopamine receptor antagonism. activity change, negative = inhibition, % at 10 µM. HEK293 TREx D1 cells, calcium flux, dopamine EC80; active compounds read low. P21728. hit rate 3.2% among 360,000; in the data active means activity change below about -30%; further: on the % scale 0 is the no-effect control and ±100 the full control effect
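Cells carrying a force-coupled, tetracycline-inducible human D1 receptor report calcium flux. Each well gets a 10 s baseline, compound with 180 s monitoring, then an EC80 dopamine stimulus with a second 180 s kinetic read.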
TRPV1 ag: activates the human vanilloid receptor TRPV1; Q8NER1; TRPV1-expressing cells, Fluo-8 calcium influx, agonist mode; activation, % at 8.33 µM; hit rate 0.19% among 320,000; AID 540275; in the data active means activation above about 80%; inconclusive means between about 30% and that limit; further: 0% is about no effect
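Cells expressing TRPV1 were dye-loaded with Fluo-8 and read kinetically: 10 s baseline, 3 min after compound (agonist portion), then 2 min after EC20 capsaicin (allosteric enhancer portion). Calcium-bound dye fluorescence at 480/520 nm.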
* hit, by the source's call.

Results for O=C(NCC1CCCO1)c1ccc(OC2CCN(C(=O)C3CC3)CC2)cc1 (stereo unspecified) ?
D1 ag: 0; TRPV1 PAM: -7; D1 PAM: 3; D1 antag: -34*; TRPV1 ag: -2

What do the screens show for `CCOc1ccc(CNC(=O)c2cnc(SC)nc2C)cc1`?
D1 ag: 6; D1 PAM: -2; D1 antag: -21

Results for Cc1nc2cc(-c3cccc(F)c3)nn2c(N2CCN(C(=O)c3ccco3)CC2)c1C ?
D1 ag: 1; TRPV1 PAM: -20; D1 PAM: -1; D1 antag: -10; TRPV1 ag: 81*

How did Cn1cnnc1SCC(=O)Nc1nc(-c2ccccc2)cs1 do in these assays?
D1 ag: 3; TRPV1 PAM: -3; D1 PAM: -3; D1 antag: 4; TRPV1 ag: 89*

What do the screens show for `CCN(/C=N/c1sc2c(c1C#N)CC(C)(C)NC2(C)C)CC`?
D1 ag: -1; TRPV1 PAM: -7; D1 PAM: -4; D1 antag: -13; TRPV1 ag: -4

How did c1ccc(-c2ccccc2OCCCN2CCCCC2)cc1 do in these assays?
D1 ag: 15; TRPV1 PAM: -8; D1 PAM: -3; D1 antag: -54*; TRPV1 ag: -1

Results for O=C(NCCc1csc(-c2ccc(Cl)cc2)n1)c1cccs1 ?
D1 ag: 3; D1 PAM: -4; D1 antag: -25

Results for Cc1c(C(C)C)c(=O)n(-c2ccc(S(=O)(=O)NC3CCCCC3)cc2)n1C ?
D1 ag: 4; TRPV1 PAM: -16; D1 PAM: -4; D1 antag: -52*; TRPV1 ag: 13

What do the screens show for `Cc1ccc(C)c(N2CCN(C(=O)c3cc4sccc4n3C)CC2)c1`?
D1 ag: 3; TRPV1 PAM: 15; D1 PAM: 7; D1 antag: -1; TRPV1 ag: 11

Results for O=C(c1ccc(F)cc1)N1CCN(C2CCC(c3ccccc3)CC2)CC1 (stereo unspecified) ?
D1 ag: 3; TRPV1 PAM: -6; D1 PAM: 1; D1 antag: -41*; TRPV1 ag: -2

Results for Cc1ccc2c(=O)cc(C(=O)Nc3sc4c(c3C(N)=O)CCCC4)oc2c1 ?
D1 ag: 4; D1 PAM: -1; D1 antag: 1

How did Cn1c2ccccc2c2c(C(=O)N3CCN(c4ccc(F)cc4)CC3)cn(C3CCCCC3)c(=O)c21 do in these assays?
D1 ag: 10; D1 PAM: 3; D1 antag: 9

What do the screens show for `Cc1ccc(Cn2nnc3sc4c(c3c2=O)CCC(C)C4)cc1` (stereo unspecified)?
D1 ag: 0; D1 PAM: -3; D1 antag: 5

What do the screens show for `CCn1nc(C(=O)Nc2cccc(S(=O)(=O)N3CCCC3)c2)c2ccccc2c1=O`?
D1 ag: 3; TRPV1 PAM: -2; D1 PAM: -4; D1 antag: 15; TRPV1 ag: 4

Results for O=C(CSc1nc(-c2ccccc2)c2ccccc2n1)Nc1ccc(F)cc1 ?
D1 ag: 0; D1 PAM: 4; D1 antag: -3

What do the screens show for `Fc1ccccc1CSc1nnnn1-c1ccc2c(c1)OCO2`?
D1 ag: 9; TRPV1 PAM: -12; D1 PAM: -4; D1 antag: -35*; TRPV1 ag: 17

What do the screens show for `COc1ccc(OCC(=O)NCc2ccc3c(c2)CCN3C(=O)c2cccc(C)c2)cc1`?
D1 ag: 1; D1 PAM: -1; D1 antag: 4

Results for COC(=O)c1cccc(NC(=O)Nc2ccc(Cl)cc2Cl)c1 ?
D1 ag: 16; TRPV1 PAM: 2; D1 PAM: -3; D1 antag: -43*; TRPV1 ag: inconclusive

What do the screens show for `S=C(NCc1ccncc1)Nc1ccc(Cl)c(Cl)c1`?
D1 ag: 23; TRPV1 PAM: -19; D1 PAM: -12; D1 antag: -36*; TRPV1 ag: inconclusive

What do the screens show for `O=[S+]([O-])(c1ccc2c(c1)OCCO2)N1CCN([S+](=O)([O-])c2c(F)cc(Br)cc2F)CC1`?
D1 ag: 2; D1 PAM: 4; D1 antag: 10

How did Cc1cccc(N2CCN(C(=O)c3ccc4c(c3)N(Cc3cccc(Cl)c3)C(=O)c3ccccc3S4=O)CC2)c1C (stereo unspecified) do in these assays?
D1 ag: 2; D1 PAM: -7; D1 antag: -1

What do the screens show for `CC(C)C[C@H]1CN=C(Nc2ccccc2)N1CCc1ccc(F)cc1`?
D1 ag: 234*; TRPV1 PAM: -6; D1 PAM: 1; D1 antag: -32*; TRPV1 ag: 6

What do the screens show for `COc1cc([N+](=O)[O-])ccc1NC(=O)Nc1ccc2c(c1)OCCO2`?
D1 ag: 1; TRPV1 PAM: 2; D1 PAM: -7; D1 antag: 7; TRPV1 ag: 0

How did Cc1cc(NC(=O)CSc2nc3ccccc3n2CC(=O)N2CC(C)CC(C)C2)no1 (stereo unspecified) do in these assays?
D1 ag: -1; TRPV1 PAM: -4; D1 PAM: 1; D1 antag: -41*; TRPV1 ag: -1

What do the screens show for `CCOC(=O)C1=C(C)NC(C)=C(C(=O)OCC)C1C(=O)OCC(=O)N(C)C`?
D1 ag: 0; TRPV1 PAM: 5; D1 PAM: -2; D1 antag: -60*; TRPV1 ag: 1

What do the screens show for `COc1ccccc1-n1cnc2cc(NS(=O)(=O)c3ccc(Br)cc3)ccc21`?
D1 ag: 3; TRPV1 PAM: 0; D1 PAM: -9; D1 antag: -39*; TRPV1 ag: -3

Results for CCN1/C(=C\C(=S)Nc2ccccc2)Sc2ccccc21 ?
D1 ag: 7; TRPV1 PAM: 6; D1 PAM: -2; D1 antag: -4; TRPV1 ag: 3

What do the screens show for `O=[N+]([O-])c1ccc(S(=O)(=O)Nc2nc3ccccc3nc2Nc2ccccc2)cc1`?
D1 ag: 0; TRPV1 PAM: 4; D1 PAM: -7; D1 antag: 0; TRPV1 ag: 0

How did COc1ccc(CN(C)CC(O)COc2ccc(-c3ccccc3)cc2)cc1OC (stereo unspecified) do in these assays?
D1 ag: 43*; TRPV1 PAM: 2; D1 PAM: -6; D1 antag: -6; TRPV1 ag: 4

How did O=C(O)c1ccc(-c2ccc(/C=N/Nc3ccc([N+](=O)[O-])cc3)o2)cc1 do in these assays?
D1 ag: 151*; TRPV1 PAM: -6; D1 PAM: 0; D1 antag: 5; TRPV1 ag: inconclusive
